Viability and Potency data for 40 compounds are collected here from PubChem BioAssay (NCATS).

SMILES strings stand for the structures. Records with an inconclusive call do not appear. Calls of active or inactive are those of the source. Calls come from the whole dose curve; as a rule, active = well fitted inhibition curve with a large enough effect; inconclusive = small, poorly fitted or top-dose-only effect; inactive = no such curve, though single readings can be large or run the other way.
Note: nearly all actives have a fitted effect of over 35% in size.
Potency is the fitted concentration of half-maximal effect.

A short description of one assay: BET inhibitor-based combinations targeting novel dependencies in MECOM-rearranged (r) AML: SET-2 cell line (AID 2202231).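 For Viability: plate controls were DMSO treated cells for no effect and wells without cells for full effect.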 The conditions noted are these: SET-2 AML cells viability, CellTiter-Glo luminescence, 48 h; viability: active compounds read low, concentration not given here. Summed up: (§1)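 Readout: CellTiter-Glo luminescence. Exposure: 48 h, 11 concentrations, 500 cells/well. Metric: AUC and within-line Z-AUC after DMSO/empty-well normalization.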
On to `Cc1ccc(NS(=O)(=O)c2ccc3c(c2)C2C=CCC2C(c2ccc(C(=O)O)cc2)N3)cc1C` (stereo not drawn), for which the viability was 109% (inactive).

Consider `CCCC[C@@H](C=O)NC(=O)[C@H](CC(C)C)NC(=O)OCc1ccccc1`, for which the Potency was 18.6 µM (active).

`CC(=O)O/N=C1\C(=O)N(Cc2cc(Cl)ccc2Cl)c2ccc(Cl)cc21`: the Potency is 9.34 µM (active).

For the compound `Cc1c(C(=O)Nc2ccc(Oc3ccnc4[nH]cc(-c5ccccc5)c34)c(F)c2)c(=O)n(-c2ccc(F)cc2)n1C`, the viability was 96.3% (inactive).

In the case of `C[C@H](CCC(=O)O)[C@H]1CC[C@H]2[C@@H]3[C@@H](O)C[C@@H]4C[C@H](O)CC[C@]4(C)[C@H]3CC[C@]12C`, the viability is 111% (inactive).

For `COc1ccc2c(c1)CC[C@@H]1[C@@H]2CC[C@]2(C)[C@@H](NCCCCCCN3C(=O)C=CC3=O)CC[C@@H]12`, the viability is 113% (inactive).

`COc1cc2c3c(n(CCCN4CCOCC4)c(=O)c2cc1OC)-c1cc2c(cc1C3=O)OCO2`: the Potency was 0.105 µM (active).

`O=C(Nc1cnn2ccc(N3CCC[C@@H]3c3cc(F)ccc3F)nc12)N1CC[C@H](O)C1`: the viability was 98.9% (inactive).

As for `COc1cc(F)ccc1-c1ncnc(Nc2cccc(CS(C)(=N)=O)c2)n1` (stereo not drawn), the Potency was 1.32 µM (active).

For the compound `C[C@H](NC(=O)c1c(N)nn2cccnc12)c1cc2cccc(C#Cc3cnn(C)c3)c2c(=O)n1-c1ccccc1`, the viability is 101% (inactive).

Take `NC1CCCN(c2c(/C=C3\SC(=O)NC3=O)cccc2-c2ccccc2)C1` (stereo not drawn): the Potency was 5.9 µM (active).

Turning to `COc1cc2c3c(n(CCCNCCO)c(=O)c2cc1OC)-c1cc2c(cc1C3=O)OCO2`, the Potency was 0.148 µM (active).

Regarding `C[C@H]1CNCCCN1S(=O)(=O)c1cccc2cncc(F)c12`, the viability was 113% (inactive).

As to `CCCCCCCCCCCC(CC1OC(=O)C1CCCCCC)OC(=O)C(CC(C)C)NC=O` (stereo not drawn), the viability was 98.6% (inactive).

In the case of `NC[C@H]1O[C@H](O[C@H]2[C@H](O)[C@@H](O[C@H]3O[C@H](CO)[C@@H](O)[C@H](N)[C@H]3O)[C@H](N)C[C@@H]2N)[C@H](N)C[C@@H]1O`, the viability was 115% (inactive).

Regarding `COC1CC(C(=O)c2ccc3c(N)ncc(-c4ccc(-c5cnn(C)c5)cc4)c3n2)C1` (stereo not drawn), the viability was 92.9% (inactive).

Turning to `CC(=O)NCCCS(=O)(=O)O`, the viability was 115% (inactive).

As for `CC(C)n1ncnc1-c1cn2c(n1)-c1ccc(O[C@@H](C)C(N)=O)cc1OCC2`, the viability was 99% (inactive).

Turning to `COc1ccc(C(=O)N2CCN(c3ccc4c(c3)CCC(=O)N4)CC2)cc1OC`, the viability was 105% (inactive).

On to `Cc1c(-c2cnccn2)ssc1=S`, for which the viability is 94.7% (inactive).

Regarding `Cc1ccc(NC(=O)NCc2ccc3c(c2)CN(C2CCC(=O)NC2=O)C3=O)cc1Cl` (stereo not drawn), the Potency is 0.0295 µM (active).

For the compound `COc1ccc(S(=O)(=O)N(C(C)=O)c2ccccc2/C=C/c2cc[n+]([O-])cc2)cc1`, the Potency is 2.63 µM (active).

As to `COc1ccc(S(=O)(=O)N2CCc3cccc(-c4ccncc4)c32)cc1`, the Potency is 1.66 µM (active).

In the case of `Cc1cc(C)c2c(c1)[C@@H](N(Cc1cc(C(F)(F)F)cc(C(F)(F)F)c1)c1nnn(C)n1)CCCN2CC1CCC(C(=O)O)CC1` (stereo partly drawn), the viability is 101% (inactive).

With `CCO[C@@H]1OC(=O)C[C@@H]1NC(=O)[C@@H]1CCCN2C(=O)CC[C@H](NC(=O)c3nccc4ccccc34)C(=O)N12`, the viability was 125% (inactive).

Consider `CCCCC[C@H](O)/C=C/[C@H]1[C@H](O)CC(=O)[C@@H]1CCCCCCC(=O)O`, for which the viability was 103% (inactive).

Turning to `COc1cc2nccc(Oc3ccc(NC(=O)c4cn(C(C)C)c(=O)n(-c5ccc(F)cc5)c4=O)cc3F)c2cc1OC`, the viability is 113% (inactive).

Consider `CC(C)C[C@H](NC(=O)[C@H](Cc1ccccc1)NC(=O)OCc1ccccc1)C(=O)C=O`, for which the viability is 114% (inactive).

The nature of another assay: BET inhibitor-based combinations targeting novel dependencies in MECOM-rearranged (r) AML: OCI-AML3 cell line (AID 2202232). The conditions noted are these: CellTiter-Glo luminescence, 48 h; Potency: OCI-AML3 viability; series mostly up to 46 µM. Summed up: as §1
(Cellular ATP, detected with luciferase, serves as a proxy for viable cell number.)
`O=C(CCCCCCC(=O)N/N=C/c1ccc(N(c2ccccc2)c2ccccc2)cc1)NO`: the Potency is 13.2 µM (active).

With `Nc1nc(F)nc2c1ncn2[C@@H]1O[C@H](COP(=O)(O)O)[C@@H](O)[C@@H]1O`, the Potency was 20.9 µM (active).

As to `COc1cc2ncn(-c3cc(OCc4ccccc4C(F)(F)F)c(C(N)=O)s3)c2cc1OC`, the Potency was 1.18 µM (active).

As to `COc1cc(-c2cn(C)c(=O)c3cnccc23)cc(OC)c1CN(C)C`, the Potency was 4.68 µM (active).

For the compound `CC(C)C(=O)OCC(=O)[C@@]12O[C@H](C3CCCCC3)O[C@@H]1C[C@H]1[C@@H]3CCC4=CC(=O)C=C[C@]4(C)[C@H]3[C@@H](O)C[C@@]12C`, the Potency is 14.8 µM (active).

For `COc1cc2c3c(n(CCCn4ccnc4)c(=O)c2cc1OC)-c1cc2c(cc1C3=O)OCO2`, the Potency is 0.0372 µM (active).

Consider `CC#CC(=O)N1CC[C@@H](n2c(=O)n(-c3ccc(Oc4ccccc4)cc3)c3c(N)ncnc32)C1`, for which the Potency result is “inactive”.

As for `CC(=O)Nc1cc(Oc2ccc3c(nc(Nc4ccc(F)cc4F)n3C)c2C)ccn1`, the Potency was 0.934 µM (active).

As for `O=C(O)CNC(=O)c1ncc(-c2cccc(Cl)c2)cc1O`, the Potency is 6.61 µM (active).

Consider `COc1nnc2ccc(N3CCC(c4ccc(OCCN5CCN(C)C(=O)[C@H]5C)cc4)CC3)nn12`, for which the Potency is 0.0417 µM (active).

As to `CCC(C)CNCC(=O)N1CCc2sccc2C1c1cccc(C)n1` (stereo not drawn), the Potency entry is “inactive”.

Take `C=C1C[C@@H]2CC[C@@]34C[C@H]5O[C@H]6[C@@H](O3)[C@H]3O[C@H](CC[C@@H]3O[C@H]6[C@H]5O4)CC(=O)C[C@@H]3[C@@H](OC)[C@@H](C[C@H](O)CN)O[C@H]3C[C@H]3O[C@@H](CC[C@@H]1O2)C[C@@H](C)C3=C`: the Potency was 0.0015 µM (active).

For the compound `Cc1ccc(NS(=O)(=O)c2ccc3c(c2)C2C=CCC2C(c2ccc(C(=O)O)cc2)N3)cc1C` (stereo not drawn), the Potency entry is “inactive”.

`CCCC[C@@H](C=O)NC(=O)[C@H](CC(C)C)NC(=O)OCc1ccccc1`: the Potency was 13.2 µM (active).

Consider `CC(=O)O/N=C1\C(=O)N(Cc2cc(Cl)ccc2Cl)c2ccc(Cl)cc21`, for which the Potency was 13.2 µM (active).

In the case of `Cc1c(C(=O)Nc2ccc(Oc3ccnc4[nH]cc(-c5ccccc5)c34)c(F)c2)c(=O)n(-c2ccc(F)cc2)n1C`, the Potency was 20.9 µM (active).

`C[C@H](CCC(=O)O)[C@H]1CC[C@H]2[C@@H]3[C@@H](O)C[C@@H]4C[C@H](O)CC[C@]4(C)[C@H]3CC[C@]12C`: the Potency result was “inactive”.

Consider `COc1ccc2c(c1)CC[C@@H]1[C@@H]2CC[C@]2(C)[C@@H](NCCCCCCN3C(=O)C=CC3=O)CC[C@@H]12`, for which the Potency result was “inactive”.

For the compound `COc1cc2c3c(n(CCCN4CCOCC4)c(=O)c2cc1OC)-c1cc2c(cc1C3=O)OCO2`, the Potency was 0.0332 µM (active).

With `O=C(Nc1cnn2ccc(N3CCC[C@@H]3c3cc(F)ccc3F)nc12)N1CC[C@H](O)C1`, the Potency entry was “inactive”.

Turning to `COc1cc(F)ccc1-c1ncnc(Nc2cccc(CS(C)(=N)=O)c2)n1` (stereo not drawn), the Potency is 0.934 µM (active).

As to `C[C@H](NC(=O)c1c(N)nn2cccnc12)c1cc2cccc(C#Cc3cnn(C)c3)c2c(=O)n1-c1ccccc1`, the Potency is 0.0512 µM (active).

As for `NC1CCCN(c2c(/C=C3\SC(=O)NC3=O)cccc2-c2ccccc2)C1` (stereo not drawn), the Potency was 0.235 µM (active).

For the compound `COc1cc2c3c(n(CCCNCCO)c(=O)c2cc1OC)-c1cc2c(cc1C3=O)OCO2`, the Potency is 0.0934 µM (active).

Take `C[C@H]1CNCCCN1S(=O)(=O)c1cccc2cncc(F)c12`: the Potency entry was “inactive”.

On to `CCCCCCCCCCCC(CC1OC(=O)C1CCCCCC)OC(=O)C(CC(C)C)NC=O` (stereo not drawn), for which the Potency entry was “inactive”.

`NC[C@H]1O[C@H](O[C@H]2[C@H](O)[C@@H](O[C@H]3O[C@H](CO)[C@@H](O)[C@H](N)[C@H]3O)[C@H](N)C[C@@H]2N)[C@H](N)C[C@@H]1O`: the Potency entry was “inactive”.

On to `COC1CC(C(=O)c2ccc3c(N)ncc(-c4ccc(-c5cnn(C)c5)cc4)c3n2)C1` (stereo not drawn), for which the Potency is 8.33 µM (active).

As to `CC(=O)NCCCS(=O)(=O)O`, the Potency entry is “inactive”.

On to `CC(C)n1ncnc1-c1cn2c(n1)-c1ccc(O[C@@H](C)C(N)=O)cc1OCC2`, for which the Potency was 2.35 µM (active).

`COc1ccc(C(=O)N2CCN(c3ccc4c(c3)CCC(=O)N4)CC2)cc1OC`: the Potency entry is “inactive”.

Consider `Cc1c(-c2cnccn2)ssc1=S`, for which the Potency was 2.95 µM (active).

As for `Cc1ccc(NC(=O)NCc2ccc3c(c2)CN(C2CCC(=O)NC2=O)C3=O)cc1Cl` (stereo not drawn), the Potency is 0.003 µM (active).

Take `COc1ccc(S(=O)(=O)N(C(C)=O)c2ccccc2/C=C/c2cc[n+]([O-])cc2)cc1`: the Potency is 1.18 µM (active).

As for `COc1ccc(S(=O)(=O)N2CCc3cccc(-c4ccncc4)c32)cc1`, the Potency is 1.05 µM (active).

On to `Cc1cc(C)c2c(c1)[C@@H](N(Cc1cc(C(F)(F)F)cc(C(F)(F)F)c1)c1nnn(C)n1)CCCN2CC1CCC(C(=O)O)CC1` (stereo partly drawn), for which the Potency was 8.33 µM (active).

Turning to `CCO[C@@H]1OC(=O)C[C@@H]1NC(=O)[C@@H]1CCCN2C(=O)CC[C@H](NC(=O)c3nccc4ccccc34)C(=O)N12`, the Potency result was “inactive”.

Regarding `CCCCC[C@H](O)/C=C/[C@H]1[C@H](O)CC(=O)[C@@H]1CCCCCCC(=O)O`, the Potency is 9.34 µM (active).

With `COc1cc2nccc(Oc3ccc(NC(=O)c4cn(C(C)C)c(=O)n(-c5ccc(F)cc5)c4=O)cc3F)c2cc1OC`, the Potency result is “inactive”.

Turning to `CC(C)C[C@H](NC(=O)[C@H](Cc1ccccc1)NC(=O)OCc1ccccc1)C(=O)C=O`, the Potency result was “inactive”.

The term viability denotes a read-out of living cells in per cent, often relative to untreated cells.
